According to PubChem BioAssay AID1347426 (Functional Genomics Laboratory (NCATS/FGL), 2020):
Out of some 31,000 sequences screened, about 1,400 (4.5%) were called active. Many of the other results were omitted from the sample, so actives are more common in it than they were. Unmarked numbers belong to inactive results.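 Rule for the calls: active = median seed-adjusted z-score above 1 or below -1; inactive = the rest.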

Test: Novel Modifiers of Survival Motor Neuron (SMN) Protein: Gene Identification via Genome-wide siRNA Screen;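 note: luminescence tracks full-length SMN protein made from the SMN2 reporter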
Conditions: HEK293T SMN2-luciferase reporter, siRNA knockdown, 72 h; actives lie on both sides
How it was run: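 Luciferase signal, proportional to full-length SMN made from an SMN2 cDNA reporter in stable HEK293T cells, was read 72 h after siRNA reverse transfection. Values were expressed as MAD scores after non-targeting-control normalization and log10 conversion; seed analysis flagged off-targets.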

Sequence	median seed-adjusted z-score
GCAGCAUAUUAUAGACAAATT against ZBTB37	-0.219
AGAUCGACGUGAUCAAGCATT against GNAS	-0.531
CCAGCAAACUCAACCAACATT against KCNJ6	-1.6 (active)
GAGCCACACUUUCAAGUAATT against CRIP1	-0.622
CGUCCAUACUUACCUAAUUTT against UGT2A1	0.213
GCCUUACAACUCUAAUGAATT against ZNF519	0.0162
CUGCUAAACUUGAACCGAATT against TM9SF2	1.09 (active)
GGCAAGUAGAUAGUACAUUTT against ZNF507	-0.262
GCAUACAUCAUGACCGUCATT against DUSP22	0
GGACGGCUUUCUGCAAAGATT against GLRA2	-0.927
CCAUGAAUUCUUACUUUUATT against VAC14	0.0825
CCACAAGAGUUCGAACUCATT against ZFX	-0.581
CGUCAGCGGUUUAGCUGGATT against SLC25A10	-0.571
CCAUCCCAAAUUUACAACATT against SARS2	0.524
CAACAAGCGUAAGACCAAATT against SYTL5	0.192
CAUUCAGCUUGUCACGUCATT against THOC4	-1.54 (active)
CAAGGUCUCCUGUGCUGAATT against MYOG	-0.0972
CAUGGUCACUGCUAGUGUATT against MBOAT1	-1.22 (active)
GGCUACAAUUUAAGACGAUTT against TNR	0.498
GGAAGAAUGUGGUUUGCGATT against GFOD2	-0.0447
CAUCAUCAGUUUUUCGAUUTT against AHCTF1	-0.501
CCAGAAACGUACACCUGAUTT against COX7B	-1.16 (active)

Sequence	median seed-adjusted z-score
GCACAAUUGAAAACUUCAATT against CYSLTR2	0.0461
GCUCUUCGAGAGAACCUGUTT against TUBG1	0.618
GGCUGAGAUGCGUCGUAAATT against ARCN1	-1.25 (active)
GGGUUAGACGGAUACAAGATT against LILRA2	-0.103
GGAAACCAGUGGAUAUUAATT against F11	-0.0319
ACAUAUAGGUAUCGACCAATT against PRICKLE2	-1.12 (active)
UGGUCUCAAUGACAGUAGATT against SNRPB	-3.17 (active)
GAUCCAAAGUAACUAAACATT against HMGN3	-0.182
GGAAGCGAAUACUACUAUUTT against ST6GALNAC3	-0.205
GUGACCAUCUUGGACAUUATT against CELSR1	-0.466
AGAUCUCCAUGGUCAGGAUTT against ACCN4	-0.512
CCAUCGAUGAUGACUGUAATT against ETFB	0.0669
GAUGUAACAUUGACAUUGATT against NOTCH2	0.000598
GCACCAAGCAUUAUGAAAATT against SDCBP	0.0325
GGACCAUCGGGAUCAUCAATT against P2RX3	-0.44
GAGUCAACAAUGGACAUUUTT against KLHL1	0.067
CGAUAUUUAUCCUUACCUATT against SLC9A2	-1.02 (active)
UCUUAGAUGUCAAGCUGAATT against RNF7	-1.18 (active)
GAAUUCACUUCAGAGCAAUTT against LMO4	-0.067
AGGACAAGCUGAAAAUCCATT against ZBTB7C	0.447
CGGCAAGAGUGUCCAGUAUTT against RNF5	-0.0342
CACUCAGACGGGACGUUCATT against SCT	-0.454

Sequence	median seed-adjusted z-score
GAACCAUGGAUGGUGAUAATT against ZNF287	0.0213
GAACUGUCGUAAACGCAAATT against NFE2L3	0.118
GGACUUGAGAGAUCUCUUUTT against DAB1	0.307
GACCUUACCUCAGACUAGATT against EXOG	0.746
GAAAGAUCCCUAUGGAAAATT against CAMK2G	-0.107
UCCUUUAACUCGACAGUCATT against DRG2	-0.175
GAGUGAGGACGGAAGAUCATT against APH1A	0.741
AGGUCUUUCCCAACGAGGATT against UBE2S	0.348
GGACUGCACUACUCCAUGATT against ADAMTS2	-0.338
GCUUUAUGCUGCUAAGGCATT against PGD	-1.55 (active)
GAAGCGCAGUCACCUGAAATT against PROC	-0.228
GGCUAUUAUUGACAUGGUUTT against PDE8B	0.217
CCUAAGUUACUACUAGUAUTT against ENPP4	0
GGAAAGAGUUCAGUCGGAATT against ZNF671	-0.0551
CUGUUUAGCUUCAUGCAAATT against ARID3C	-1.32 (active)
CUCCUGCCUUGAGCCCUUATT against GFRA4	-1.59 (active)
GCAUAACUGUAACAGAGAATT against RPP30	-0.656
AGACAAUUUGUAACUAGAATT against NEUROD2	-0.103
CAGGUACCGUCAUCACAUUTT against PCDHA7	0.552
GCUCUAAACCAGAACGGGATT against ARAP3	-0.00876
CCAUGUUUGAACAAGCCCATT against MYL7	-1.21 (active)
UGCUGAGGGUGUUCCCAGATT against GABRR2	0

Sequence	median seed-adjusted z-score
CCUUAUCGCUAGAUGUCAATT against GRM3	-0.401
UCCCAGUUCUGAUACAUAUTT against SAE1	0.831
UCAUGUAUGUGGGAGCCAATT against SNCG	-0.169
GCACCAGGAUAUGUCUUAATT against YY1AP1	0.0453
GGAGAUAGCUUUGCCUAUATT against RBM15B	-0.183
GAUCCACCUGAGACAGAAATT against EGR2	-0.37
GGAAAGUUGUGGGUCUAAUTT against SERPINA7	0.0925
GCCUCACCGUCUAUGUACATT against CD200	-0.0135
GAGCCGCUGGUGUAUCUUUTT against TLR4	0.113
GAGGGACUAUUUCACGAAATT against PARD3B	0.306
CAGUAUACGUGGUGCACGATT against PFKL	0
CAAGUUCUAUCACUCCUUUTT against IRX2	-0.409
CUGUAAGAUUAAAUCCCAATT against TMTC4	-1.16 (active)
UGUUCAGUCUGGAAUUUCATT against MAP2K1	0.942
CCAGAUUGCUAGUAUCUCATT against TRAK1	0.298
GAACAGAUGUUUGAGACUUTT against GUCA1A	0.101
CACGAGCUAAAGUAAAAUATT against EGLN1	2.05 (active)
CCAUUGAUGGAGUCAGAUUTT against POLD2	0.97
GAAUGCUGUUUAUCUUAAUTT against PNPLA1	0.00692
GUAUCUAAGAGAUAUGGAATT against ORC5L	-0.126
GCUUCUCGGCUGUCCAUGATT against CLCNKB	0.428
AGUAGAACGUGUACGCAGATT against MGST1	-0.0144

Sequence	median seed-adjusted z-score
GUAAAUCACCGGCUACAAATT against ITGA3	0
GCUUCGAGGAGGGCAAGAATT against PRSS27	1.03 (active)
GAAGGGUGAUUCUAAUAUUTT against GPR174	-0.324
CAAUUAAGUUGGAUCCUUUTT against WARS2	0.21
CCGUCUACGUGACCAUUGATT against ABCC1	0
AGUGCAAAAACGUGCUGAATT against AURKAIP1	0.067
GAAACAUCCGUGAAAGAGATT against RABL4	-0.154
GCCGCAUCGUAGCUCGUAATT against RRAD	-0.267
CCAACGAUCUGGACCGUGUTT against MED16	-0.6
GAAAUGCGAGCUGAACAUATT against CMAS	-0.491
CACUAACUGAUUUACAAGATT against UBE2J1	-1.2 (active)
CAAUAUUCCGUACAUAGAATT against MRAS	0.032
GUAUGUCAAGGAGAACGGATT against CTSL2	-1.04 (active)
GGGAAGGUGUUACAGGCUATT against FAM62A	-0.34
CAUGGAAAAUGAUGACGAATT against PPP4R2	0.211
UGCUGACCUCGUUACCUUUTT against UCP3	1.23 (active)
GAGAGAUUGUGAUUGGAGATT against BHMT	0
CAGUGAAUCUUGGUUGUAATT against TBP	-1.25 (active)
GCCCAUAUUUCAUCGUGUATT against NPY	-0.0606
CAGUUACUCUGGGAGUAUATT against PRPF3	-0.289
